Assay results taken from PubChem BioAssay.
Where “and” joins values, the source holds several entries; their conditions need not be identical. Identical values can stand only once. The list shows a part of the results. Calls of active or inactive are those of the source. Unless noted, no stated cut-off is given here; in the data, active means inhibition above about 20%; inactive means the rest.

What was measured:
[1] = test system: TLR4-MyD88 interaction (human), BLA complementation; test: disruptors of TLR4 binding to MyD88 – cell-based, HeLa CL3-4, BLA complementation, FRET ratio, confirmation (AID 941;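 active means mean inhibition across three repeat runs above about 25% carried over from the earlier screen, limit read from the data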;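 further: plate controls were DMSO only for no effect and clavulanic acid blocking BLA at full dose for full effect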); details: CCF4 FRET ratio, at 8.4 µM, active compounds read high
[2] = BLA reporter interference in HeLa cells – cell-based, full-length BLA, CCF4 FRET ratio, artefact control for TLR4-MyD88 binding inhibitor project, confirmation (AID 1237;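 active means mean inhibition over three repeats above about 26% taken from the earlier screen, limit read from the data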;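 further: HeLa cells stably expressing beta-lactamase reporter as counterscreen for TLR4-MyD88 inhibitors; 0% = DMSO and 100% = clavulanic acid full inhibition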); details: at 8.4 µM, active compounds read high
[3] = blockers of IL-6 STAT3 signaling – U3A cells, luciferase, luminescence, confirmation (AID 1265;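 active means inhibition above the hit cutoff computed for the primary STAT3 screen, cut at about 44% in these data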;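 further: 0% = IL-6 plus DMSO and 100% = IL-6 plus nifuroxazide control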); details: IL-6 STAT3 luciferase reporter, at 5.7 µM, active compounds read high, cell line lacks STAT1
[4] = inhibition of TNF-alpha-driven NF-kB transcription – cell-based, HEK293T, luciferase, TNF-alpha stimulus, counter-screen for STAT3 inhibitor project, confirmation (AID 1308;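 active means inhibition above the mean of solvent-only control wells plus 3 SD, cutoff set per campaign, cut at about 13% in these data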;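 further: 0% = TNF-alpha with DMSO and 100% = TNF-alpha with MG high control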); details: HEK293T NF-kB luciferase reporter, TNF-alpha induced; at 5.7 µM; active compounds read high
[5] = inhibition of STAT1-driven transcription – cell-based, NIH 3T3, luciferase luminescence, IFN-gamma, counter-screen for STAT3 inhibitor project, confirmation (AID 1317;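 active means inhibition above the mean plus 3 SD of solvent-only control wells, limit set per screening run, cut at about 16% in these data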;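 further: 0% = DMSO with IFN-gamma and 100% = nifuroxazide control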); details: NIH 3T3 STAT1-luciferase reporter, IFN-gamma induced, at 5.7 µM, active compounds read high
[6] = suppression of KLF5 promoter-driven luciferase – DLD-1 cells, luminescence, confirmation (AID 1834;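 active means inhibition above a set limit taken from the earlier primary screen, cut at about 63% in these data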;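 further: 0% = DMSO wells and 100% = LY294002 at 200 µM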); details: DLD-1 KLF5 promoter firefly luciferase reporter, at 4 µM, active compounds read high
[7] = IEC-6 intestinal cell killing – luminescence, triplicate, cytotoxicity control for KLF5 inhibitor project (AID 1905; in the data active means inhibition above about 23%;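 further: cells exposed to compounds for 48 hours before viability read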); details: IEC-6 rat intestinal cells, viability luminescence; at 4 µM; active compounds read high
[8] = molecular target: Nuclear receptor coactivator 3 (Homo sapiens) (UniProt Q9Y6Q9); test: NCOA3 GAL4-fusion reporter inhibition – cell-based, luminescence, quadruplicate, confirmation (AID 588792;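 active means mean inhibition over 43.08%, the solvent-only control mean plus 3 SD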;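 further: 0% = DMSO treated cells and 100% = gossypol at 36 µM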); details: HEK293 GAL4-SRC3 luciferase reporter, at 3.6 µM, active compounds read high
[9] = test system: transactivating tegument protein VP16 (Human herpesvirus 1), Gal4-VP16 luciferase reporter; test: repression of VP16-driven luciferase reporter – cell-based, luminescence, high throughput, counter-screen for SRC3 inhibitor project (AID 588794; in the data active means inhibition above about 30%); details: mammalian cells, at 3.6 µM, active compounds read high
[10] = molecular target: Nuclear receptor coactivator 1 (Homo sapiens) (UniProt Q15788); test: NCOA1 GAL4-fusion reporter inhibition – cell-based, luminescence, quadruplicate, confirmation (AID 588820;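 active means mean inhibition above 46.68%, the untreated control wells mean plus 3 SD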;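 further: 0% = DMSO wells and 100% = gossypol 36 µM treated wells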); details: HEK293 GAL4-SRC1 luciferase reporter, at 3.6 µM, active compounds read high
[11] = repression of VP16-driven luciferase reporter – cell-based, luminescence, high throughput, counter-screen for SRC1 inhibitor project (AID 588824; in the data active means inhibition above about 25%); details: cell-based VP16 transactivation luciferase luminescence; at 3.6 µM; active compounds read high
[12] = molecular target: Photoreceptor-specific nuclear receptor (Homo sapiens) (UniProt Q9Y5X4); test: retest of NR2E3-NCOR disrupting agonists – cell-based, luminescence, CHO-S two-hybrid, confirmation (AID 624378;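 active means average inhibition above a cutoff equal to the mean inhibition of all tested compounds plus one SD, cut at about 70% in these data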;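 further: 0% = DMSO in NR2E3 cells and 100% = DMSO in cells lacking NR2E3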); details: CHO-S mammalian two-hybrid NR2E3-NCOR, luciferase luminescence; at 3.98 µM; active compounds read high
[13] = nonselective effects on VP16 transactivation – cell-based, luminescence, CHO-S, high throughput, counter-screen for NR2E3 agonist project, confirmation (AID 624379;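 active means mean inhibition above a cutoff equal to the average over all tested compounds plus one standard deviation, cut at about 70% in these data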;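 further: 0% = DMSO with VP16-transfected cells and 100% = DMSO with cells lacking VP16; higher means less reporter light so more repression of VP16 activity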); details: CHO-S GAL4-VP16 luciferase reporter, at 3.98 µM, active compounds read high
[14] = StAR promoter reporter inhibitors, counter-screen for LRH-1 inverse agonist project, cell-based, luminescence, high throughput (AID 651611; in the data active means inhibition above about 28%); details: StAR promoter luciferase reporter counterscreen, at 3.6 µM, active compounds read high
[15] = molecular target: Nuclear receptor subfamily 5 group A member 2 (Homo sapiens) (UniProt O00482); test: NR5A2 activity suppression in reporter cells – cell-based, luminescence, confirmation (AID 651613; in the data active means inhibition above about 42%;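 further: HEK293T cells co-transfected with LRH-1 and StAR promoter luciferase reporter; 0% = vehicle wells and 100% = parental cells lacking receptor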); details: cell-based LRH-1 luciferase reporter, inverse agonism; at 3.6 µM; active compounds read high
[16] = molecular target: Steroidogenic factor 1 (Homo sapiens) (UniProt Q13285); test: inverse agonism at SF1 nuclear receptor – cell-based, luminescence, high throughput, counter-screen for LRH-1 inverse agonist project (AID 651614; in the data active means inhibition above about 44%;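 further: cells cotransfected with StAR promoter reporter and SF1 expression vector; 0% = vehicle on cells with receptor and 100% = vehicle on cells lacking receptor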); details: cell-based SF1 luciferase reporter, at 3.6 µM, active compounds read high
[17] = compounds suppressing VP16-driven luciferase signal – cell-based, luminescence, high throughput, counter-screen for LRH-1 inverse agonist project (AID 651615; in the data active means inhibition above about 33%); details: Gal4-VP16 luciferase reporter cells, at 3.6 µM, active compounds read high
[18] = VP16-driven transactivation reporter suppression – cell-based, luminescence, HEK293, counter-screen for COUP-TFII antagonist project (AID 687007; in the data active means inhibition above about 13%); details: HEK293 Gal4-VP16 luciferase reporter, at 8.5 µM, active compounds read high
[19] = molecular target: COUP transcription factor 2 (Homo sapiens) (UniProt P24468); test: retest of COUP-TFII reporter suppressors – cell-based, luciferase reporter, HEK293, triplicate, confirmation (AID 687008;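 active means mean inhibition over three repeats above a set limit taken from the earlier primary screen, cut at about 38% in these data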;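 further: 100% = cells given the luciferase reporter alone without the COUP-TF2 vector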); details: HEK293 NGFI-A luciferase reporter, luminescence; at 8.5 µM; active compounds read high
[20] = potentiators of IFN-gamma STAT1 reporter activity – cell-based, HTS, luciferase reporter, confirmation (AID 1262;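 active means activation above a set limit carried over from the earlier primary STAT1 screen, cut at about 140% in these data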;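 further: simple ratio to median IFN-gamma plus DMSO wells so 0% means no light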); details: NIH 3T3 STAT1-luciferase reporter, IFN-gamma potentiation, luminescence; at 5.7 µM; active compounds read high; 100% = IFN-gamma EC80 alone, no compound
[21] = enhancement of NF-kB transcriptional signalling – cell-based, HEK293T, luciferase luminescence, TNF-alpha, counter-screen for STAT1 activator project (AID 1306;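 active means activation above the mean of solvent-only control wells plus 3 SD, set per campaign, cut at about 130% in these data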;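 further: TNF-alpha given at a submaximal dose yielding about 80% of full reporter signal; values are well signal over median control so 100% means no change and 0% no light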); details: HEK293T NF-kB luciferase reporter, TNF-alpha stimulated, at 5.7 µM, active compounds read high, 100% = TNF-alpha with vehicle only
[22] = molecular target: Signal transducer and activator of transcription 3 (Homo sapiens) (UniProt P40763); test: enhancers of IL-6 STAT3 transcription – U3A cells, luciferase, luminescence, counter-screen for STAT1 activator project, confirmation (AID 1316;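 active means activation above the solvent-only control well mean plus 3 SD, set per plate batch, cut at about 110% in these data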;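 further: 0% = no luminescence and 100% = median IL-6 plus DMSO wells; higher means more STAT3 reporter activation so hits are non-selective activators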); details: U3A cells STAT3-luciferase reporter, IL-6, luminescence; at 5.7 µM; active compounds read high; 100 = IL-6 alone, no compound effect; cells lack STAT1
[23] = molecular target: (Lyso)-N-acylphosphatidylethanolamine lipase (Mus musculus) (UniProt Q8VD66); test: mouse ABHD4 hydrolase blockers, triplicate – biochemical, fluorescence polarization, confirmation (AID 720658;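 active means mean inhibition across replicates above the hit cutoff set in the primary screen, cut at about 30% in these data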;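 further: 0% = wild-type ABHD4 with DMSO and 100% = catalytically dead S159A mutant with DMSO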); details: purified mABHD4, FP-Rh probe fluorescence polarization; at 8.92 µM; active compounds read high
[24] = test system: HIV-1 integrase (multimerization); test: stimulation of HIV-1 integrase oligomerization – biochemical, TR-FRET, counter-screen for LEDGF/p75 integration inhibitor project (AID 1053131; in the data active means activation above about 8.9%); details: TR-FRET HIV-1 integrase multimerization, at 7.7 µM, active compounds read high
[25] = compounds disturbing TR-FRET signal readout – biochemical, HIV-1 IN multimerization, artefact control for LEDGF/p75-dependent integration inhibitor project, confirmation (AID 1053135;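 active means inhibition above the mean over all tested compounds plus 3 SD, which no compound reached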;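 further: 0% = integrase with antibodies and DMSO and 100% = antibodies without integrase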); details: TR-FRET optical interference counterscreen, at 7.7 µM, active compounds read high
[26] = test system: HIV-1 integrase / human LEDGF/p75 complex; test: blockers of LEDGF/p75-dependent integrase activity – biochemical, TR-FRET, confirmation (AID 1053136; in the data active means inhibition above about 14%); details: TR-FRET LEDGF/p75-dependent HIV-1 integration, at 3.7 µM, active compounds read high
[27] = reduced OD of T4-infected AddAB+ E. coli – absorbance, E. coli V3065, T4 phage, triplicate, AddAB inhibitor project, confirmation (AID 488942;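 active means mean inhibition above a set limit taken from the earlier primary screen, cut at about 13% in these data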;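 further: higher means less bacterial growth since AddAB block lets phage replicate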); details: E. coli V3065 expressing H. pylori AddAB, at 11.9 µM, active compounds read high, T4 phage with gene 2 nonsense mutations
[28] = reduced OD of phage-infected RecBCD+ V66 E. coli – absorbance, mutant T4 phage, counter-screen for AddAB inhibitor project (AID 488955;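 active means mean inhibition above the mean of solvent-only control wells plus 3 SD, cut at about 4% in these data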;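 further: optical density read after an 18 h incubation at 37 °C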); details: OD growth, at 11.9 µM, active compounds read high
[29] = bacterial growth inhibitors – absorbance, counter-screen for AddAB inhibitor project, confirmation (AID 488956; in the data active means inhibition above about 25%); details: bacterial viability, absorbance (AddAB counterscreen); at 11.9 µM; active compounds read high
[30] = reduced OD of V66 E. coli with T4 gene 2 phage – absorbance, RecBCD inhibitor project, confirmation (AID 651982;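 active means mean inhibition over triplicates exceeding the hit threshold derived in the original primary screen, cut at about 11% in these data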); details: E. coli V66 + T4 2- phage, growth OD; at 11.9 µM; active compounds read high
[31] = bacterial growth inhibition – absorbance, high throughput, counter-screen for RecBCD inhibitor project (AID 651983);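 further: E. coli strain V66 grown with compound alone and no phage infection; 0% = bacteria with DMSO vehicle only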; details: E. coli viability, absorbance (OD) growth; at 11.9 µM; active compounds read high
[32] = reduced optical density, T4-challenged addAB+ bacteria – absorbance, E. coli V3065, T4 phage, counter-screen for RecBCD inhibitor project, confirmation (AID 651984;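 active means mean inhibition above the solvent-only control wells' mean plus 3 SD, cut at about 22% in these data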;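 further: higher means less bacterial growth from phage killing when AddAB is blocked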); details: E. coli expressing H. pylori AddAB + T4 phage, OD growth; at 11.9 µM; active compounds read high; gene 2 mutant T4, recBCD-deleted host
[33] = BSA probe fluorescence interference – biochemical, TAMRA-labeled BSA, counter-screen for TCR-CD3 interaction inhibitor project (AID 652035; in the data active means inhibition above about 23%;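 further: 0% = buffer low control and 100% = reference high control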); details: TAMRA-labeled BSA probe fluorescence counterscreen; at 9.4 µM; active compounds read high
[34] = test system: T-cell receptor (TCR)-CD3 interaction, human; test: blockers of TCR binding to CD3 – biochemical, fluorescence, TAMRA-labeled TCR probe, confirmation (AID 652036; in the data active means inhibition above about 19%); details: TAMRA-labeled TCR probe fluorescence binding assay; at 9.4 µM; active compounds read high
[35] = test system: Fam108b (Abhd17b) serine hydrolase [Mus musculus]; test: inhibition of Fam108b (Abhd17b) hydrolase – biochemical, fluorescence polarization, triplicate, counter-screen for RBBP9 inhibitor project, confirmation (AID 1978;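 active means inhibition above a limit from the primary screen, the mean over all compounds plus 3 SD, cut at about 19% in these data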;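 further: 0% = median of active Fam108b wells and 100% = catalytically dead S170A mutant; inhibitors free the probe so polarization falls as inhibition rises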); details: recombinant Fam108b, FP-Rh probe fluorescence polarization; at 9.51 µM; active compounds read high
[36] = molecular target: Toll-like receptor 9 (Homo sapiens) (UniProt Q9NR96); test: disruptors of TLR9 binding to MyD88 – cell-based, CHO, BLA complementation, fluorescence, triplicate, confirmation (AID 540250;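 active means mean inhibition across three repeats above about 21% taken from the earlier screen, limit read from the data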;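 further: blue over green emission ratio reports constitutive TLR9 MyD88 association via BLA complementation; 0% = DMSO vehicle wells and 100% = clavulanate BLA inhibitor wells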); details: CCF4 FRET ratio, at 4.98 µM, active compounds read high
[37] = BLA reporter readout interference – cell-based, fluorescence, artefact control for TLR9-MyD88 binding inhibitor project (AID 540251;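 active means mean inhibition above a 50% cutoff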;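 further: counterscreen of TLR9-MyD88 hits on CMV-driven BLA in CHO-K1 cells; 0% = DMSO alone and 100% = clavulanate blocking BLA; higher means less blue over green ratio so more BLA blockade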); details: CHO-BLA cells, CCF4 FRET ratio, at 4.98 µM, active compounds read high
[38] = CHO cell viability loss – luminescence, single concentration, cytotoxicity control for TLR9-MyD88 binding inhibitor project (AID 588336; in the data active means inhibition above about 11%); details: TLR9-MyD88 CHO cells cytotoxicity, at 4.98 µM, active compounds read high
[39] = molecular target: Receptor-interacting serine/threonine-protein kinase 2 (Homo sapiens) (UniProt O43353); test: inhibitors of RIPK2 association with NOD2 – fluorescence, CHO cells, BLA complementation, triplicate, confirmation (AID 624370;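 active means mean inhibition across replicates above a set limit taken from the earlier primary screen, cut at about 21% in these data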;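 further: 0% = DMSO-only wells and the high end = clavulanate BLA-blocked wells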); details: CCF4 FRET, at 4.98 µM, active compounds read high
[40] = BLA reporter readout interference – cell-based, CHO-K1 CMV-bla, CCF4 FRET, fluorescence, artefact control for NOD2-RIPK2 interaction inhibitor project, confirmation (AID 624371;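 active means mean inhibition above the low-control mean inhibition plus three low-control SD, cut at about 11% in these data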;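 further: 0% = DMSO only wells and 100% = clavulanate high control wells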); details: CCF4 FRET ratio, counterscreen, at 4.98 µM, active compounds read high

Sequence of Steroidogenic factor 1 (Homo sapiens) (Q13285 whole entry, looked up, the tested form may be a part): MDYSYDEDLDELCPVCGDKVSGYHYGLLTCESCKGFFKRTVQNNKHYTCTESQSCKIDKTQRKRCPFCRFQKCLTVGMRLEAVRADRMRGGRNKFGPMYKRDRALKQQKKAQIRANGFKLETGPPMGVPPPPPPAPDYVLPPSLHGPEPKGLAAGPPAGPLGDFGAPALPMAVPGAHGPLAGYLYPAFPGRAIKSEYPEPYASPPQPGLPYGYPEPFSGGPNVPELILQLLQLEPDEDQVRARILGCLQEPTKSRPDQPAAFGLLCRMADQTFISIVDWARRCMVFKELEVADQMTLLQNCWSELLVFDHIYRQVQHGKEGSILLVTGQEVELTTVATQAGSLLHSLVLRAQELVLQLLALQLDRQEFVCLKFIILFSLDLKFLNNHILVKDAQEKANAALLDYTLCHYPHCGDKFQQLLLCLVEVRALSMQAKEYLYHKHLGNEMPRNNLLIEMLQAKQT
Sequence of Nuclear receptor subfamily 5 group A member 2 (Homo sapiens) (O00482 whole entry, looked up): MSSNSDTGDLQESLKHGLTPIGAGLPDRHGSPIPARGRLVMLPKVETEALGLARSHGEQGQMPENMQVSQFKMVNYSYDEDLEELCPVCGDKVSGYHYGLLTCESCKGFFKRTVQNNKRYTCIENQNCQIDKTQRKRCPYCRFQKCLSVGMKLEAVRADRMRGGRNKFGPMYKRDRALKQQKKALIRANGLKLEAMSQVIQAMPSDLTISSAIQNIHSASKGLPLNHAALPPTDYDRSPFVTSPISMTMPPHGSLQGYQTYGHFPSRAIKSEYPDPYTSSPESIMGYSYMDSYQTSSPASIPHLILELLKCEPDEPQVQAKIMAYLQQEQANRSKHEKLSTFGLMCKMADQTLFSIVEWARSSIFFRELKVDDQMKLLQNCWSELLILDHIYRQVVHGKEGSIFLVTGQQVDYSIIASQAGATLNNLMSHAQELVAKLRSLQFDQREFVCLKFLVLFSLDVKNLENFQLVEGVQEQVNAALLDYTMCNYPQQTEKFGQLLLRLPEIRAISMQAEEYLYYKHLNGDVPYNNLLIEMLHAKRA
Sequence of (Lyso)-N-acylphosphatidylethanolamine lipase (Mus musculus) (Q8VD66 whole entry, looked up): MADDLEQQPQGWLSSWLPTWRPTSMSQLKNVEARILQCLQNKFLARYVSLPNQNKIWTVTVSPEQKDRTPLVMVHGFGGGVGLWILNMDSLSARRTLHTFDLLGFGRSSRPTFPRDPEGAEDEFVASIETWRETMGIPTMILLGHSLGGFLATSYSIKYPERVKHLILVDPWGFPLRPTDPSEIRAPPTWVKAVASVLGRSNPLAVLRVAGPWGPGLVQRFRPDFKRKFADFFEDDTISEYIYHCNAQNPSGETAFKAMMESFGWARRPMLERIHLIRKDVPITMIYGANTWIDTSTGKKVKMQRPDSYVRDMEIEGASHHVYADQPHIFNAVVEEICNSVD
Sequence of Receptor-interacting serine/threonine-protein kinase 2 (Homo sapiens) (O43353 whole entry, looked up): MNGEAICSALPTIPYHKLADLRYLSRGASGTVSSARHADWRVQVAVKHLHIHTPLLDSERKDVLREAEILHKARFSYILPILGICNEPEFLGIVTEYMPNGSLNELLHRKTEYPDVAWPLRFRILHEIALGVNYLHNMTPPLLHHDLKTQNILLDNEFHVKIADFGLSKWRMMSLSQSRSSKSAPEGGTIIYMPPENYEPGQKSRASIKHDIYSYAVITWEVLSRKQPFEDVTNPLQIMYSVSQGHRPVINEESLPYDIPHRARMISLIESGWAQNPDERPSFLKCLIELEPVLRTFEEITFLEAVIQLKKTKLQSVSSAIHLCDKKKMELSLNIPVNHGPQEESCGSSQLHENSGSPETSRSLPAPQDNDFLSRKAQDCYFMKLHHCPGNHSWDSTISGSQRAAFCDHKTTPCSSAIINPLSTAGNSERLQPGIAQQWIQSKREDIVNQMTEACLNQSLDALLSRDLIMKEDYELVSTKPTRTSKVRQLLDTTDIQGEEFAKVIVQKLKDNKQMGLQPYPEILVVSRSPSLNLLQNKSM
Sequence of COUP transcription factor 2 (Homo sapiens) (P24468 whole entry, looked up): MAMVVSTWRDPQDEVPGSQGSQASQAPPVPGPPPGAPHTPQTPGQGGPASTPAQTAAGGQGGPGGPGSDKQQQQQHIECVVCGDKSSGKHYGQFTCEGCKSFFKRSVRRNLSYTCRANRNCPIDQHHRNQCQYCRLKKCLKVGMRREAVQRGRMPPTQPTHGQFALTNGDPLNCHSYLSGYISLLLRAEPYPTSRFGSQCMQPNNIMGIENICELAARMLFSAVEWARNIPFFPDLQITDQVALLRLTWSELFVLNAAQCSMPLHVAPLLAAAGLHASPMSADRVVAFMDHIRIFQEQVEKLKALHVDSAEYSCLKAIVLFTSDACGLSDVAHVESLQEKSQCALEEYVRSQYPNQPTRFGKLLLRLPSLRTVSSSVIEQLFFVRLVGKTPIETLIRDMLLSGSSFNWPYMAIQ
Sequence of Photoreceptor-specific nuclear receptor (Homo sapiens) (Q9Y5X4 whole entry, looked up): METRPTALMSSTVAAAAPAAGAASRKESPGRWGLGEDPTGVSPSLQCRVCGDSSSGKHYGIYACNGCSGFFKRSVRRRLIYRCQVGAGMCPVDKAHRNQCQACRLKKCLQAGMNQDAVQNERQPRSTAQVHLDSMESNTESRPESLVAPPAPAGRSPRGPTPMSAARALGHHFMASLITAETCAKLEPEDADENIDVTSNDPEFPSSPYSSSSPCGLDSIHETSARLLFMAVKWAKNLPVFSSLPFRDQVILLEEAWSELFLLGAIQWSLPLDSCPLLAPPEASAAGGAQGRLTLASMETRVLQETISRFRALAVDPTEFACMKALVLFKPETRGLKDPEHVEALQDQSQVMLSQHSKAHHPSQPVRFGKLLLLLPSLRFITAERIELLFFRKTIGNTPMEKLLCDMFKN
Sequence of Nuclear receptor coactivator 1 (Homo sapiens) (Q15788 whole entry, looked up, the tested form may be a part): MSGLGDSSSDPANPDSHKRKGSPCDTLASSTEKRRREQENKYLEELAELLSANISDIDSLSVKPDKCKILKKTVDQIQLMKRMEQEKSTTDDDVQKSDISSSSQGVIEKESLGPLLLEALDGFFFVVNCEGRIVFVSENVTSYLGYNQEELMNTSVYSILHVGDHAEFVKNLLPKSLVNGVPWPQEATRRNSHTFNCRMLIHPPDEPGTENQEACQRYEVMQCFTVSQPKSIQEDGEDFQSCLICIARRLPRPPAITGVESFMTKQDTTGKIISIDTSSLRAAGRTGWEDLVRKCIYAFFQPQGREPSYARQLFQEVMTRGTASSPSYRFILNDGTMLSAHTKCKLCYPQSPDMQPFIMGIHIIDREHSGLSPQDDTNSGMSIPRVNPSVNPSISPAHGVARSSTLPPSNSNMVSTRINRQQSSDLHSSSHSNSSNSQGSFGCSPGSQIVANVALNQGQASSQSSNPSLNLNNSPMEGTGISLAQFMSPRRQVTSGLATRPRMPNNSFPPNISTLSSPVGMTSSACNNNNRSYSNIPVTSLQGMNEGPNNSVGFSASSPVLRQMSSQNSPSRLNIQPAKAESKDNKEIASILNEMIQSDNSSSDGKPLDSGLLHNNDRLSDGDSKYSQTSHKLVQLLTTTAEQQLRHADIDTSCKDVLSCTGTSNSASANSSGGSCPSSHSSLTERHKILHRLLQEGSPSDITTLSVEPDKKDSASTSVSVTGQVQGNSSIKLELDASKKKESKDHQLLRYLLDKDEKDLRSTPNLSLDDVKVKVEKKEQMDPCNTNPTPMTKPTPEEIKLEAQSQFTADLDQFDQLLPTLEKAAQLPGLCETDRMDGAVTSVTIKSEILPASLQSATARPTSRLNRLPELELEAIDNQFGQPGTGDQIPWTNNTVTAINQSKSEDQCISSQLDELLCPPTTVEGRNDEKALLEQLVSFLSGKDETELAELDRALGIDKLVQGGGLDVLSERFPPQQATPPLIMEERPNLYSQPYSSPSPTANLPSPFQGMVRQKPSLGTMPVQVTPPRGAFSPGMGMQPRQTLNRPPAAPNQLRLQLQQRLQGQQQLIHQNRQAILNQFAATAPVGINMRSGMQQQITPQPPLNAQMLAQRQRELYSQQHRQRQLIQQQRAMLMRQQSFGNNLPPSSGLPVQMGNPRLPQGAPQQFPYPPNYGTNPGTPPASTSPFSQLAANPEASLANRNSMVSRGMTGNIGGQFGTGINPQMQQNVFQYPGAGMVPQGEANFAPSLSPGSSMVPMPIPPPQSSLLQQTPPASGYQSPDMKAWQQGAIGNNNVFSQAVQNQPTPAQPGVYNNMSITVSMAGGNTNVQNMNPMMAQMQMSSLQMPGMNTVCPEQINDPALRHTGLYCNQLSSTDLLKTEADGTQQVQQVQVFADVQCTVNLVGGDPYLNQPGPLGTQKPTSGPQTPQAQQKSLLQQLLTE

CCCCCCCCn1c2c(c(=N)c3c1CCC3)CCCC2
inactive: inhibition [1] 23.3%
active: inhibition [2] 27.8% | inhibition [3] 86.6% | inhibition [4] 43.9% | inhibition [5] 28.9% | inhibition [6] 115% | inhibition [7] 23.5% | inhibition [8] 85.1% | inhibition [9] 87.4% | inhibition [10] 66.6% | inhibition [11] 87.6% | inhibition [12] 99.3% | inhibition [13] 91.4% | inhibition [14] 78.1% | inhibition [15] 110% | inhibition [16] 96.5% | inhibition [17] 96.8% | inhibition [18] 32.1% | inhibition [19] 87.4%

CC(=O)c1sc(N/N=C\c2ccc(C)cc2)nc1C
active: activation (% of control) [20] 191% | activation (% of control) [21] 143%
inactive: activation (% of control) [22] 107%

Cc1ccc(S(=O)(=O)/N=C2\C=C(NS(=O)(=O)c3ccc(C)cc3)C(=O)c3ccccc32)cc1
active: inhibition [23] 60.6%
inactive: activation [24] -1.1% | inhibition [25] 5.59% | inhibition [26] 12%

CO/N=C(\C(=O)N[C@@H]1C(=O)N2C(C(=O)O)=C(COC(C)=O)CS[C@H]12)c1csc(N)n1 (stereo in doubt)
active: inhibition [27] 99.2% and 97% | inhibition [28] 99.5% and 97.6% | inhibition [29] 99.6% and 98.1% | inhibition [30] 100% and 96.2% and 102% | inhibition [31] 102% and 97.1% and 103% | inhibition [32] 102% and 96.3% | inhibition [26] 42.8%
inactive: activation [24] 0.25% | inhibition [25] -1.28%

Cc1ccc(NC(=O)Nc2ccccc2)c(Br)c1
inactive: activation (% of control) [21] 124% | activation (% of control) [22] 89.8%
active: activation (% of control) [20] 171%

C=CC1=C(C(=O)O)N2C(=O)[C@@H](NC(=O)/C(=N/OCC(=O)O)c3csc(N)n3)[C@H]2SC1
active: inhibition [27] 102% | inhibition [28] 100% | inhibition [29] 101% | inhibition [30] 100% | inhibition [31] 101% | inhibition [32] 101% | inhibition [34] 20% | activation [24] 42.3% | inhibition [26] 90.4%
inactive: inhibition [33] 6.41% | inhibition [25] -213%

Cc1cccc(COc2ccccc2/C=N/Nc2ccc([N+](=O)[O-])cc2)c1
active: inhibition [2] 36.9% | inhibition [39] 44.2% | inhibition [40] 50.4%
inactive: inhibition [1] 16.9% | inhibition [35] 9.96% | inhibition [36] 20.3% | inhibition [37] 23.3% | inhibition [38] -1.39%
